Experimental findings from ChEMBL document CHEMBL3988442, “University of Dundee, Small-Polar-MMV Screening Library” (2021) are described below.

One assay deals with T1, Proteasome subunit beta (Trypanosoma cruzi) (UniProt O96673).
T1 sequence (whole entry): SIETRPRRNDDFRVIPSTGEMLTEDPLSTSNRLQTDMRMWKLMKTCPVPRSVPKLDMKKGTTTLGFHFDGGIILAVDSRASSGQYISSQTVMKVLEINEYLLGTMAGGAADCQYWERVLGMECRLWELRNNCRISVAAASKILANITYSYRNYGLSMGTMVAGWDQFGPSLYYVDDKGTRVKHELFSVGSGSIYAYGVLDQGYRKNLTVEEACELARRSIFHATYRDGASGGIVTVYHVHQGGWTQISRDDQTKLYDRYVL
In words: Trypanosoma cruzi proteasome chymotrypsin-like activity (TcProtChymo) assay. Type of assay: functional. On the set-up: scale not given: in the data most compounds retested in dose-response had high values. As to conditions: 9.37 µM.
Regarding `c1cnn(Cc2nnc(C3CCN(C4CCOCC4)CC3)n2C2CC2)c1`, the Percent Effect came to 16.2%.

Regarding `CCOc1ccccc1C(CC(=O)Nc1ccc(C)cn1)NC(C)=O` (stereo not given), the Percent Effect stood at 4.34%.

`Cc1nc(C)n(CC2CN(Cc3cccnc3)CCO2)n1` (stereo not given): the Percent Effect was found to be 6.85%.

For the compound `CCOc1ccc(C#N)cc1NCC(=O)Nc1cc(F)ccc1F`, the Percent Effect was 3.19%.

Consider `COCC1CN(C(=O)C2=CCCCC2)Cc2cnn(CC3CC3)c21` (stereo not given), for which the Percent Effect was 10.1%.

Turning to `O=S1(=O)COCCN1Cc1cccc(Cl)c1`, the Percent Effect turned out to be 13.4%.

Regarding `COCCN(Cc1nc2c(cnn2C)c(=O)[nH]1)Cc1ccco1`, the Percent Effect was 12.6%.

Take `O=C(c1ccc(F)cc1)N1CCN2C[C@H](OCc3ccccn3)C[C@H]2C1`: the Percent Effect came out at 20.7%.

In the case of `CCO[C@@H]1CCN(C(=O)c2ccc[nH]2)[C@@H]1Cc1cnn(C)c1`, the Percent Effect came out at 2.56%.

Turning to `O=C1C[C@H]2[C@@H](CCN2C(=O)c2ccccc2)N1CCN1CCOCC1`, the Percent Effect is 2.48%.

For `CC(NC(=O)NCCCn1cccn1)c1ccc2c(c1)NC(=O)CO2` (stereo not given), the Percent Effect was determined as 10.2%.

Regarding `CCc1nc(C(=O)N2CCCC2)nn1-c1ccccc1Cl`, the Percent Effect turned out to be 2.62%.

Take `CN(CCOc1cccc(CNC(=O)C2CC2)c1)C1CCOCC1`: the Percent Effect was -3.45%.

Regarding `CC(C)C1CN(C(=O)c2ccc(N3CCCC3)nc2)CCS1` (stereo not given), the Percent Effect was -1.17%.

Regarding `O=C(CCn1ccccc1=O)Nc1ccc(F)c(Cl)c1`, the Percent Effect came out at 10.7%.

Regarding `CCS(=O)(=O)c1ccccc1N1CCC(NC(=O)NC2CCCC2)CC1`, the Percent Effect is -1.62%.

As for `O=C(NS(=O)(=O)c1cc(Cl)sc1Cl)c1cccc2c1OCCO2`, the Percent Effect is 13.5%.

As to `CN(C)C(=O)CNC(=O)c1ccc(Cl)cc1F`, the Percent Effect amounted to 13.7%.

Turning to `COc1cccc(N2CCN(CCC(=O)NC3CCCC3)CC2)c1`, the Percent Effect was 16.6%.

For `c1csc(CN2Cc3nccn3CC(Cn3cncn3)C2)n1` (stereo not given), the Percent Effect stood at 11.2%.

Consider `Cc1cc2nc(SCC(=O)N3CCCC3)n(-c3ccccc3)c(=O)c2[nH]1`, for which the Percent Effect turned out to be 19.6%.

For the compound `Cc1ccc(CN2CCCC3(CCN(S(C)(=O)=O)C3)C2)o1` (stereo not given), the Percent Effect is 3.96%.

With `CC(NC(=O)NCC1(N2CCCCC2)CCCCC1)c1nncn1C` (stereo not given), the Percent Effect was -0.931%.

Consider `CCOc1ncccc1C(=O)N(C)Cc1ncc(C)c(OC)c1C`, for which the Percent Effect turned out to be 12.5%.

As for `Cc1cc(C[C@@H]2COC[C@H]2NCc2ccc(Br)s2)on1`, the Percent Effect was -1.72%.

In the case of `CC(C)N1CCC(Cc2cncc(-c3ccccc3C(=O)O)n2)CC1`, the Percent Effect stood at 4.32%.

In the case of `Cc1ccc2oc(CNC(C)c3nnc4n3CCCC4)cc2c1` (stereo not given), the Percent Effect was 10.6%.

For the compound `CC(=O)N1CCN(C(=O)NCc2csc(Br)c2)CC1`, the Percent Effect is -3.77%.

Regarding `CCc1noc(C(C)N2CCN(Cc3nc(C)c(C)o3)CC2)n1` (stereo not given), the Percent Effect turned out to be 0.668%.

`CC(C)c1csc(C2CCCN(C(=O)c3ncccn3)C2)n1` (stereo not given): the Percent Effect is 3.69%.

In the case of `CC(C)(C)N1CC(C(=O)N2CCN(CCn3cccc3)CC2)CC1=O` (stereo not given), the Percent Effect was 12%.

Consider `CC(C)c1nc(C2CCCN2CCc2ccncc2)no1` (stereo not given), for which the Percent Effect is 13%.

On to `CC(=O)NCc1ccc(C(=O)N2CCCC2c2cnn(C)c2)o1` (stereo not given), for which the Percent Effect worked out at 6.51%.

Take `CC(C)NC(=O)c1n[nH]c(-n2cnnc2)n1`: the Percent Effect is 2.77%.

On to `Cc1cc(C)n(CC2CN(Cc3nc(-c4ccoc4)no3)CCO2)n1` (stereo not given), for which the Percent Effect came to 5.22%.

In the case of `Cc1nn(C)c(N2CCOCC2)c1CNCc1ccc(Cl)s1`, the Percent Effect turned out to be 9.62%.

For the compound `CC(=O)N1CCCN(c2nccc(-c3cn(C)nc3C)n2)CC1`, the Percent Effect worked out at 9.24%.

Take `Cc1scc(C(=O)N2CCC3(CCCN(C)C3=O)C2)c1-c1ccccc1` (stereo not given): the Percent Effect came out at 7.41%.

As to `Cc1cccc2[nH]c(C3CCN(C(=O)c4ccnn4C)CC3)nc12`, the Percent Effect turned out to be 15.1%.

As to `Cc1cccc(CN2CCc3c(nc(N4CCCCC4C)[nH]c3=O)C2)n1` (stereo not given), the Percent Effect came to 9.36%.

Another assay is filed under the species Homo sapiens. Put plainly: To identify inhibition of the IFN signalling (Jak-Stat) pathway via expression of an eGFP reporter gene under the control of an IFN-stimulated response element (ISRE) containing MxA promoter. It counts as functional. Set-up: scale not given: direction of the effect not stated beside the values. The settings on record: 30 µM.
Consider `c1cnn(Cc2nnc(C3CCN(C4CCOCC4)CC3)n2C2CC2)c1`, for which the Percent Effect was 12.2%.

In the case of `CCOc1ccccc1C(CC(=O)Nc1ccc(C)cn1)NC(C)=O` (stereo not given), the Percent Effect stood at 4.19%.

For `Cc1nc(C)n(CC2CN(Cc3cccnc3)CCO2)n1` (stereo not given), the Percent Effect is -13.4%.

In the case of `CCOc1ccc(C#N)cc1NCC(=O)Nc1cc(F)ccc1F`, the Percent Effect is -7.08%.

Take `COCC1CN(C(=O)C2=CCCCC2)Cc2cnn(CC3CC3)c21` (stereo not given): the Percent Effect was determined as 18%.

Consider `O=S1(=O)COCCN1Cc1cccc(Cl)c1`, for which the Percent Effect came out at 17.7%.

For `COCCN(Cc1nc2c(cnn2C)c(=O)[nH]1)Cc1ccco1`, the Percent Effect worked out at 4.47%.

As to `O=C(c1ccc(F)cc1)N1CCN2C[C@H](OCc3ccccn3)C[C@H]2C1`, the Percent Effect is -8.06%.

Turning to `CCO[C@@H]1CCN(C(=O)c2ccc[nH]2)[C@@H]1Cc1cnn(C)c1`, the Percent Effect came out at 19.4%.

With `O=C1C[C@H]2[C@@H](CCN2C(=O)c2ccccc2)N1CCN1CCOCC1`, the Percent Effect turned out to be 0.931%.

`CC(NC(=O)NCCCn1cccn1)c1ccc2c(c1)NC(=O)CO2` (stereo not given): the Percent Effect is 15.4%.

Turning to `CCc1nc(C(=O)N2CCCC2)nn1-c1ccccc1Cl`, the Percent Effect was found to be 4.97%.

Turning to `CN(CCOc1cccc(CNC(=O)C2CC2)c1)C1CCOCC1`, the Percent Effect is -3.27%.

`CC(C)C1CN(C(=O)c2ccc(N3CCCC3)nc2)CCS1` (stereo not given): the Percent Effect is -12.6%.

For the compound `O=C(CCn1ccccc1=O)Nc1ccc(F)c(Cl)c1`, the Percent Effect was -1.47%.

Take `CCS(=O)(=O)c1ccccc1N1CCC(NC(=O)NC2CCCC2)CC1`: the Percent Effect worked out at 16%.

For `O=C(NS(=O)(=O)c1cc(Cl)sc1Cl)c1cccc2c1OCCO2`, the Percent Effect stood at 24.9%.

Regarding `CN(C)C(=O)CNC(=O)c1ccc(Cl)cc1F`, the Percent Effect was determined as 15.7%.

Turning to `COc1cccc(N2CCN(CCC(=O)NC3CCCC3)CC2)c1`, the Percent Effect is 4.41%.

Turning to `c1csc(CN2Cc3nccn3CC(Cn3cncn3)C2)n1` (stereo not given), the Percent Effect is -1.52%.

For the compound `Cc1cc2nc(SCC(=O)N3CCCC3)n(-c3ccccc3)c(=O)c2[nH]1`, the Percent Effect is -5.99%.

For the compound `Cc1ccc(CN2CCCC3(CCN(S(C)(=O)=O)C3)C2)o1` (stereo not given), the Percent Effect worked out at 15.2%.

On to `CC(NC(=O)NCC1(N2CCCCC2)CCCCC1)c1nncn1C` (stereo not given), for which the Percent Effect was determined as 5.56%.

For `CCOc1ncccc1C(=O)N(C)Cc1ncc(C)c(OC)c1C`, the Percent Effect amounted to 27.5%.

With `Cc1cc(C[C@@H]2COC[C@H]2NCc2ccc(Br)s2)on1`, the Percent Effect is 31.8%.

For the compound `CC(C)N1CCC(Cc2cncc(-c3ccccc3C(=O)O)n2)CC1`, the Percent Effect stood at 13.7%.

In the case of `Cc1ccc2oc(CNC(C)c3nnc4n3CCCC4)cc2c1` (stereo not given), the Percent Effect was 17.8%.

For `CC(=O)N1CCN(C(=O)NCc2csc(Br)c2)CC1`, the Percent Effect is 6.02%.

Regarding `CCc1noc(C(C)N2CCN(Cc3nc(C)c(C)o3)CC2)n1` (stereo not given), the Percent Effect turned out to be 20.8%.

As for `CC(C)c1csc(C2CCCN(C(=O)c3ncccn3)C2)n1` (stereo not given), the Percent Effect came out at 7.7%.

Consider `CC(C)(C)N1CC(C(=O)N2CCN(CCn3cccc3)CC2)CC1=O` (stereo not given), for which the Percent Effect is 5.12%.

In the case of `CC(C)c1nc(C2CCCN2CCc2ccncc2)no1` (stereo not given), the Percent Effect came to 27%.

As to `CC(=O)NCc1ccc(C(=O)N2CCCC2c2cnn(C)c2)o1` (stereo not given), the Percent Effect was -0.0723%.

Regarding `CC(C)NC(=O)c1n[nH]c(-n2cnnc2)n1`, the Percent Effect was 2.63%.

Turning to `Cc1cc(C)n(CC2CN(Cc3nc(-c4ccoc4)no3)CCO2)n1` (stereo not given), the Percent Effect was found to be 7.72%.

Take `Cc1nn(C)c(N2CCOCC2)c1CNCc1ccc(Cl)s1`: the Percent Effect turned out to be 11.3%.

Regarding `CC(=O)N1CCCN(c2nccc(-c3cn(C)nc3C)n2)CC1`, the Percent Effect is -1.59%.

As for `Cc1scc(C(=O)N2CCC3(CCCN(C)C3=O)C2)c1-c1ccccc1` (stereo not given), the Percent Effect was -8.13%.

Regarding `Cc1cccc2[nH]c(C3CCN(C(=O)c4ccnn4C)CC3)nc12`, the Percent Effect was 2.04%.

As for `Cc1cccc(CN2CCc3c(nc(N4CCCCC4C)[nH]c3=O)C2)n1` (stereo not given), the Percent Effect stood at 13.8%.
